# Positions count from the first letter of the chain named. Over roughly 16,000 sequences, “ka relative to ugcaugu” has its median near 0.0091; the highest 2% begin near 0.032. What follows is part of a selection rich in the highest values, with near analogues and random picks from the rest.
# T1: RBFOX1 RRM (Homo sapiens, UniProt Q9NWB1 109-208)
# T1 sequence: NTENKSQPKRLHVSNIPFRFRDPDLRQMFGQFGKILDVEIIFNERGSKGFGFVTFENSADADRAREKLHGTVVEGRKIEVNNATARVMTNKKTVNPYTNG
# B1: GACCAGC (DNA:RNA)
# RNA: GGGAGACCGGAAUUCAGAUUGUCCGACCAGCUUAAAUCCCGUCGUAGCCACCA
# DNA 1: CAATCTGAATTCCGGTCTCCC
# DNA 2: TGGTGGCTACGACGGGATT
# B2: GGGGUCA (DNA:RNA)
# RNA: B1 RNA with A26G, C27G, C28G, A29U, G30C, C31A
# DNA 1: CAATCTGAATTCCGGTCTCCC
# DNA 2: TGGTGGCTACGACGGGATT
# B3: AGGUCAC (DNA:RNA)
# RNA: B1 RNA with G25A, A26G, C27G, C28U, A29C, G30A
# DNA 1: CAATCTGAATTCCGGTCTCCC
# DNA 2: TGGTGGCTACGACGGGATT
# B4: CCUAGCG (DNA:RNA)
# RNA: GGGAGACCGGAAUUCAGAUUGUCCCCUAGCGUUAAAUCCCGUCGUAGCCACCA
# DNA 1: CAATCTGAATTCCGGTCTCCC
# DNA 2: TGGTGGCTACGACGGGATT
# B5: GAAUCAG (DNA:RNA)
# RNA: B1 RNA with C27A, C28U, A29C, G30A, C31G
# DNA 1: CAATCTGAATTCCGGTCTCCC
# DNA 2: TGGTGGCTACGACGGGATT
# B6: UUGAAGG (DNA:RNA)
# RNA: B4 RNA with C25U, C26U, U27G, G29A, C30G
# DNA 1: CAATCTGAATTCCGGTCTCCC
# DNA 2: TGGTGGCTACGACGGGATT
# B7: CUUACUA (DNA:RNA)
# RNA: B4 RNA with C26U, G29C, C30U, G31A
# DNA 1: CAATCTGAATTCCGGTCTCCC
# DNA 2: TGGTGGCTACGACGGGATT
# B8: UCUCGCU (DNA:RNA)
# RNA: B4 RNA with C25U, A28C, G31U
# DNA 1: CAATCTGAATTCCGGTCTCCC
# DNA 2: TGGTGGCTACGACGGGATT
# B9: GGAGAUU (DNA:RNA)
# RNA: B1 RNA with A26G, C27A, C28G, G30U, C31U
# DNA 1: CAATCTGAATTCCGGTCTCCC
# DNA 2: TGGTGGCTACGACGGGATT
# B10: GGGGAUU (DNA:RNA)
# RNA: B1 RNA with A26G, C27G, C28G, G30U, C31U
# DNA 1: CAATCTGAATTCCGGTCTCCC
# DNA 2: TGGTGGCTACGACGGGATT
# B11: GGGAAUU (DNA:RNA)
# RNA: B1 RNA with A26G, C27G, C28A, G30U, C31U
# DNA 1: CAATCTGAATTCCGGTCTCCC
# DNA 2: TGGTGGCTACGACGGGATT
# B12: GCGGUUC (DNA:RNA)
# RNA: B1 RNA with A26C, C27G, C28G, A29U, G30U
# DNA 1: CAATCTGAATTCCGGTCTCCC
# DNA 2: TGGTGGCTACGACGGGATT
# B13: GCGGUUG (DNA:RNA)
# RNA: B4 RNA with C25G, U27G, A28G, G29U, C30U
# DNA 1: CAATCTGAATTCCGGTCTCCC
# DNA 2: TGGTGGCTACGACGGGATT
# B14: CGCGGAU (DNA:RNA)
# RNA: B4 RNA with C26G, U27C, A28G, C30A, G31U
# DNA 1: CAATCTGAATTCCGGTCTCCC
# DNA 2: TGGTGGCTACGACGGGATT
# B15: GGGAGAU (DNA:RNA)
# RNA: B4 RNA with C25G, C26G, U27G, C30A, G31U
# DNA 1: CAATCTGAATTCCGGTCTCCC
# DNA 2: TGGTGGCTACGACGGGATT
# B16: CGGGGAU (DNA:RNA)
# RNA: B4 RNA with C26G, U27G, A28G, C30A, G31U
# DNA 1: CAATCTGAATTCCGGTCTCCC
# DNA 2: TGGTGGCTACGACGGGATT
# B17: GCGGGAU (DNA:RNA)
# RNA: B4 RNA with C25G, U27G, A28G, C30A, G31U
# DNA 1: CAATCTGAATTCCGGTCTCCC
# DNA 2: TGGTGGCTACGACGGGATT
# B18: GCGGCGG (DNA:RNA)
# RNA: B4 RNA with C25G, U27G, A28G, G29C, C30G
# DNA 1: CAATCTGAATTCCGGTCTCCC
# DNA 2: TGGTGGCTACGACGGGATT
# B19: GCGGAUU (DNA:RNA)
# RNA: B1 RNA with A26C, C27G, C28G, G30U, C31U
# DNA 1: CAATCTGAATTCCGGTCTCCC
# DNA 2: TGGTGGCTACGACGGGATT
# B20: GGGGGAU (DNA:RNA)
# RNA: B4 RNA with C25G, C26G, U27G, A28G, C30A, G31U
# DNA 1: CAATCTGAATTCCGGTCTCCC
# DNA 2: TGGTGGCTACGACGGGATT
# Target: T1, RBFOX1 RRM
# Test: EMSA; HiTS-Eq, 1 nM pool, 10 min; buffer printed only for the single-RNA assays: 10 mM Tris pH 7.5, 150 mM NaCl, 3.4 mM EDTA, 0.001% NP-40, 30 C
# Settings: tags: His6 N-terminal (pET28a); label: 5' 32P
# Method in brief: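 These values rest on relative association constants, computed from read-count changes of each RNA species versus the control reaction and normalised to the cognate motif. Reads came from free RNA recovered by 8% native PAGE after purified RbFox RRM (wild type or mutant) at increasing concentrations was equilibrated for 10 min in 50 µL with 1 nM of a 5′-radiolabelled pool with 7 randomized nucleotides and DNA-annealed flanks.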
row,Binder,binding signal
1,B1,0.00826 KA relative to UGCAUGU
2,B2,0.0251 KA relative to UGCAUGU
3,B3,0.0109 KA relative to UGCAUGU
4,B4,0.00608 KA relative to UGCAUGU
5,B5,0.00941 KA relative to UGCAUGU
6,B6,0.0111 KA relative to UGCAUGU
7,B7,0.00319 KA relative to UGCAUGU
8,B8,0.0104 KA relative to UGCAUGU
9,B9,0.0219 KA relative to UGCAUGU
10,B10,0.038 KA relative to UGCAUGU
11,B11,0.0335 KA relative to UGCAUGU
12,B12,0.0202 KA relative to UGCAUGU
13,B13,0.0329 KA relative to UGCAUGU
14,B14,0.0187 KA relative to UGCAUGU
15,B15,0.0316 KA relative to UGCAUGU
16,B16,0.0184 KA relative to UGCAUGU
17,B17,0.0486 KA relative to UGCAUGU
18,B18,0.0288 KA relative to UGCAUGU
19,B19,0.0163 KA relative to UGCAUGU
20,B20,0.0252 KA relative to UGCAUGU

# — PMC9911399, “Two distinct binding modes provide the RNA-binding protein RbFox with extraordinary sequence specificity”
